This passage reports potency estimated from few doses results from PMC11062922 (Nature Chemical Biology, 2023).

Where two headings read alike, the source gives them in different places.

Parameters in all cases: species or system human, MV4-11 + K-562 + COLO205 + SK-N-BE2 + OVCAR-8
The test system of one test is CDC42BPG. Particulars: read-out: apparent Kd, n = 1.
For a further test, the system named is IRAK3. The note with it: read-out: apparent Kd; compound concentrations:100 nM and 1000 nM (sheet 'Samples'); n = 1.
A further test has as its system MAPK14. The note with it: read-out: apparent Kd; compound concentrations:100 nM and 1000 nM (sheet 'Samples'); n = 1.
Another test has as its system PIK3CA. The note with it: read-out: apparent Kd; compound concentrations:100 nM and 1000 nM (sheet 'Samples'); n = 1.
For the next test, the system named is PIK3CD. The note with it: read-out: apparent Kd; compound concentrations:100 nM and 1000 nM (sheet 'Samples'); n = 1.
For the next test, the system named is PIM1. Particulars: read-out: apparent Kd; compound concentrations:100 nM and 1000 nM (sheet 'Samples'); n = 1.
Another test concerns STK16. The note with it: read-out: apparent Kd; compound concentrations:100 nM and 1000 nM (sheet 'Samples'); n = 1.
For another test, the system named is MYLK3. Particulars: read-out: apparent Kd; compound concentrations: 100 nM and 1000 nM (sheet 'Samples'), CATDS: 0.26108904226554702; n = 1.
Another test relates to NLK. The note with it: read-out: apparent Kd; compound concentrations: 100 nM and 1000 nM (sheet 'Samples'), CATDS: 0.267890772302949; n = 1.
A further test deals with TNIK. The note with it: read-out: apparent Kd; compound concentrations: 100 nM and 1000 nM (sheet 'Samples'), CATDS: 0.264395551516103; n = 1.
The test system of the next test is CAMK4. The note with it: read-out: apparent Kd; compound concentrations: 100 nM and 1000 nM (sheet 'Samples'), CATDS: 0.39593568375035498; n = 1.
The subject of the next test is CDK10. Particulars: read-out: apparent Kd; compound concentrations:100 nM and 1000 nM (sheet 'Samples'); n = 1.
For the next test, the system named is GSK3A. The note with it: read-out: apparent Kd, n = 1.
Another test concerns GSK3B. Particulars: read-out: apparent Kd, n = 1.
A further test concerns ILK. Particulars: read-out: apparent Kd; compound concentrations:100 nM and 1000 nM (sheet 'Samples'); n = 1.
The next test concerns PKN1. The note with it: read-out: apparent Kd; compound concentrations:100 nM and 1000 nM (sheet 'Samples'); n = 1.
The subject of the next test is PRKCB. The note with it: read-out: apparent Kd; compound concentrations: 100 nM and 1000 nM (sheet 'Samples'), CATDS: 0.15520106797875899; n = 1.
For another test, the system named is PRKCI. The note with it: read-out: apparent Kd; compound concentrations:100 nM and 1000 nM (sheet 'Samples'); n = 1.
The next test deals with RPS6KA6. Particulars: read-out: apparent Kd; compound concentrations:100 nM and 1000 nM (sheet 'Samples'); n = 1.
For another test, the system named is RPS6KB1. Particulars: read-out: apparent Kd; compound concentrations:100 nM and 1000 nM (sheet 'Samples'); n = 1.
A further test deals with CDC42. Particulars: read-out: apparent Kd; compound concentrations: 100 nM and 1000 nM (sheet 'Samples'), CATDS: 0.12762221298853901; n = 1.
A further test relates to T1, DJA1.
T1 construct: gene DNAJA1
The note with it: read-out: apparent Kd; compound concentrations: 100 nM and 1000 nM (sheet 'Samples'), CATDS: 0.11539226669729399; n = 1.

For a further test, the system named is HSP90AA1. Particulars: read-out: apparent Kd; compound concentrations: 100 nM and 1000 nM (sheet 'Samples'), CATDS: 0.12399635685572399; n = 1.
The next test has as its system HSP90B1. Particulars: read-out: apparent Kd; compound concentrations: 100 nM and 1000 nM (sheet 'Samples'), CATDS: 0.12934168659945999; n = 1.
A further test deals with HSPE1. The note with it: read-out: apparent Kd; compound concentrations: 100 nM and 1000 nM (sheet 'Samples'), CATDS: 0.19606542414911901; n = 1.
For another test, the system named is PGK1. The note with it: read-out: apparent Kd; compound concentrations: 100 nM and 1000 nM (sheet 'Samples'), CATDS: 0.21364088639266299; n = 1.
Another test has as its system PKM. Particulars: read-out: apparent Kd; compound concentrations: 100 nM and 1000 nM (sheet 'Samples'), CATDS: 0.14448823643602399; n = 1.
The subject of another test is CDK16. The note with it: read-out: apparent Kd; compound concentrations: 100 nM and 1000 nM (sheet 'Samples'), CATDS: 0.11637141533409; n = 1.
A further test concerns CDK17. Particulars: read-out: apparent Kd; compound concentrations: 100 nM and 1000 nM (sheet 'Samples'), CATDS: 0.129072520880324; n = 1.
For the next test, the system named is CDK9. The note with it: read-out: apparent Kd; compound concentrations: 100 nM and 1000 nM (sheet 'Samples'), CATDS: 8.2181630461084801E-2; n = 1.
In a further test the test system is CDKL5. The note with it: read-out: apparent Kd; compound concentrations: 100 nM and 1000 nM (sheet 'Samples'), CATDS: 0.15820279930109701; n = 1.
The test system of the next test is DYRK1A. The note with it: read-out: apparent Kd; compound concentrations: 100 nM and 1000 nM (sheet 'Samples'), CATDS: 8.3758685626984103E-2; n = 1.
The test system of the next test is SMG1. Particulars: read-out: apparent Kd; compound concentrations: 100 nM and 1000 nM (sheet 'Samples'), CATDS: 7.6423635677126206E-2; n = 1.
The test system of the next test is CDK2. Particulars: read-out: apparent Kd; compound concentrations: 100 nM and 1000 nM (sheet 'Samples'), CATDS: 0.44900253923849898; n = 1.
A further test deals with CDK6. Particulars: read-out: apparent Kd; compound concentrations: 100 nM and 1000 nM (sheet 'Samples'), CATDS: 0.29293356798223702; n = 1.
For the next test, the system named is CSNK2A2. Particulars: read-out: apparent Kd; compound concentrations: 100 nM and 1000 nM (sheet 'Samples'), CATDS: 0.29769898154006003; n = 1.
The mark [1] stands for this setting: compound concentrations:100 nM and 1000 nM (sheet 'Samples').

Turning to `O=C(Nc1n[nH]c2nc(-c3ccccc3)c(Br)cc12)C1CC1` [SB-708998], the potency estimated from few doses was 1880 nM with CDC42BPG (setting [1]); 1410 nM with IRAK3; 1640 nM in the test on MAPK14; 245 nM with PIK3CA; 187 nM with PIK3CD; 1280 nM in the test with PIM1. In the test on STK16, the potency estimated from few doses was 1890 nM.

With `O=C(Nc1n[nH]c2cc(-c3ccccc3)ccc12)C1CC1` [SB-732941], the potency estimated from few doses with CDC42BPG (compound concentrations: 100 nM and 1000 nM (sheet 'Samples'), CATDS: 0.214831425335373) was 2210 nM; in the test with MYLK3, 1450 nM; in the test with NLK it was 1380 nM; with TNIK it was 1420 nM.

`C/C(=C1/SC(NCc2cccs2)=NC1=O)c1ccc2ncccc2c1` [RO4607009-000]: the potency estimated from few doses was 2260 nM in the test on CAMK4; 701 nM with CDC42BPG (compound concentrations: 100 nM and 1000 nM (sheet 'Samples'), CATDS: 0.67827085462466996).

Take `CN1C[C@@H]2Cn3c(c(C4=C(c5cn(C)c6ccccc56)C(=O)NC4=O)c4ccccc43)C[C@H]2C1.Cl` [RO0320557-001]: the potency estimated from few doses with CDK10 is 1200 nM; with GSK3A (setting [1]) it was 53.4 nM; with GSK3B (setting [1]), 41.5 nM; in the test with ILK, 2350 nM; in the test on PKN1, 2490 nM; in the test on PRKCB, 20.3 nM. Besides, the results for the potency estimated from few doses with PRKCI, in the test with RPS6KA6 and in the test on RPS6KB1 were 1930 nM, 386 nM and 104 nM, respectively.

On to `Cn1cc(C2=C(c3c4n(c5ccccc35)CCCC4)C(=O)NC2=O)c2ccccc21` [RO0318259-000], for which the potency estimated from few doses in the test with CDC42 was 1480 nM; in the test with DJA1 it was 1920 nM; in the test with HSP90AA1, 1590 nM; in the test with HSP90B1, 1440 nM; with HSPE1, 644 nM; in the test with PGK1 it was 561 nM. Also, the potency estimated from few doses with PKM was 1130 nM.

Take `CCN1CCC(C(=O)Nc2n[nH]c3nnc(-c4cccc(F)c4F)cc23)CC1.Cl` [SB-686709-A]: the potency estimated from few doses is 199 nM in the test with CDK16; 132 nM in the test with CDK17; 1050 nM with CDK9; 60.5 nM in the test on CDKL5; 937 nM with DYRK1A; 0.589 nM in the test with GSK3A (compound concentrations: 100 nM and 1000 nM (sheet 'Samples'), CATDS: 0.64867635498298803). Also, the potency estimated from few doses in the test on GSK3B (compound concentrations: 100 nM and 1000 nM (sheet 'Samples'), CATDS: 0.38395769159981902) was 1.75 nM; in the test with SMG1, 1680 nM.

`Cl.NS(=O)(=O)c1ccc(N/N=C2\C(=O)Nc3cccc(CCc4ccncc4)c32)cc1` [GW352430A]: the potency estimated from few doses is 936 nM in the test on CDK2, 2160 nM with CDK6 and 2070 nM in the test with CSNK2A2.
